KDM5B inhibitor – inhibitors of human KDM5B histone demethylase; AID 1347165; Potency, µM (highest dose often 57.7 µM), actives largely listed as inhibitors; hit rate 2.6% among 220,000; KDM5B demethylase, FDH-coupled NADH fluorescence (FDH is formaldehyde dehydrogenase); Q9UGL1; note: nearly all actives have a fitted effect of over 70% in size
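Inhibition is measured as reduced NADH fluorescence generation from FDH coupling to formaldehyde release. Truncated KDM5BΔAP at 200 nM final acts on H3K4me3 peptide (12.5 µM in substrate mix) in pH 7.5 HEPES buffer with Tween-20, 30 min, room temperature.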
SNCA viab count – cell viability loss counter-screen; AID 1671193; hit rate 0.12% among 150,000; HEK-293-SNCA-luc viability, GF-AFC fluorescence, 24 h; Potency, µM (highest dose often 57.1 µM), actives largely listed as cytotoxic; note: nearly all actives have a fitted effect of over 30% in size
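HEK-293-SNCA-luc cells (1500/well) plated 24 h, then exposed 24 h to a dilution series; GF-AFC added 30 min at 37C, fluorescence 405/540 nm; normalised to medium-only and DMSO wells, Hill fit.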
IP6K1 inh – IP6K1 kinase inhibition; IP6K1 kinase, ADP-Glo luminescence, 2 h; stronger effect = lower value; activity change, % (series mostly up to about 58 µM); Q92551; hit rate 0.81% among 140,000; AID 1645851; in the data active = activity change below about -25%
Target sequence (Q92551 whole entry, looked up): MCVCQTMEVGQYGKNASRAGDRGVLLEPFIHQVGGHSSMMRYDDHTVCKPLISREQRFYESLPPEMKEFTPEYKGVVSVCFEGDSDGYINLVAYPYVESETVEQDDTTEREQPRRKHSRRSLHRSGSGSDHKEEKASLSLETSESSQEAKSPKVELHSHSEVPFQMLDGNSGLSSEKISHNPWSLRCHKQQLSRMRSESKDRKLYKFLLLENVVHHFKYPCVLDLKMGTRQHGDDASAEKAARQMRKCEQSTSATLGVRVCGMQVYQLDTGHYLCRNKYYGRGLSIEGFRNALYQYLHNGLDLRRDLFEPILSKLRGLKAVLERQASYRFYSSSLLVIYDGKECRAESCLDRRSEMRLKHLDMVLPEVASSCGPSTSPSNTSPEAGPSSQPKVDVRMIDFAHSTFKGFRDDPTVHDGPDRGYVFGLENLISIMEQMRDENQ
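ADP-Glo luminescence measures ADP made by human IP6K1 during a 2 h RT reaction with ATP/IP6 (mix at 1.3 mM/130 uM); top library doses 57.5 and 19.1 uM final.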
SNCA expr inh – inhibitors of alpha-synuclein (SNCA) gene expression; AID 1671194; Potency, µM (highest dose often 57.2 µM), most hits filed as inhibitors; HEK-293 SNCA-luciferase knock-in, luminescence, 24 h; hit rate 0.17% among 140,000; note: nearly all actives have a fitted effect of over 45% in size
Each line names hits and unclear results; the compound was inactive in the other large screens; ! = a repeat was not active. Only some compounds are listed: those with a hit (about 3% of all), similar ones and a draw of the others. Unless noted, calls come from the whole dose curve; as a rule, active = well fitted curve in the direction sought with a large enough effect; inconclusive = small, poorly fitted or top-dose-only effect, or another doubt; inactive = no such curve, though single readings can be large; an effect the other way counts as inactive or inconclusive.

Oc1ccc(-c2nc(-c3ccc(F)cc3)c(-c3ccncc3)[nH]2)cc1	SNCA viab count inconclusive, SNCA expr inh 1.4µM! (no result: KDM5B inhibitor, IP6K1 inh)
COc1cccc(F)c1-c1nc(C)c(C(=O)Nc2ccc3c(c2)OCO3)s1	none (no result: SNCA viab count, IP6K1 inh, SNCA expr inh)
O=c1cc(N2CCOCC2)oc2c(-c3cccnc3)nccc12	KDM5B inhibitor 40µM
COc1ccc(-c2nc(C(=O)N3CCN(c4ncccn4)CC3)n3ccccc23)cc1	KDM5B inhibitor 32µM
CCn1c(CNC(C)c2ccc(F)c(F)c2)nc2cc(S(=O)(=O)N3CCOCC3)ccc21 (stereo not drawn)	none (no result: SNCA viab count, IP6K1 inh, SNCA expr inh)
CC1CCN(c2oc(-c3cccs3)nc2S(=O)(=O)c2ccccc2)CC1	KDM5B inhibitor inconclusive
COCCNc1nc2c(S(=O)(=O)c3ccccc3)nnn2c2ccccc12	none
COc1ccc(OCC(O)CN2CCN(c3ncccn3)CC2)cc1 (stereo not drawn)	none (no result: SNCA viab count, IP6K1 inh, SNCA expr inh)
CC(=O)Nc1cccc(-c2nccc3c(=O)cc(N4CCOCC4)oc23)c1	KDM5B inhibitor 35µM
CCn1nc(C(=O)Nc2ncc(C)s2)c2ccccc2c1=O	none (no result: SNCA viab count, IP6K1 inh, SNCA expr inh)
O=C(c1nccc2ccccc12)N1CCc2nc3cc[nH]n3c(=O)c2C1	KDM5B inhibitor inconclusive
S=C(NCc1cccc(Cl)c1)NCc1cccs1	none (no result: SNCA viab count, IP6K1 inh, SNCA expr inh)
NC1CCN(Cc2ccc(C(=O)NCc3ccc(S(N)(=O)=O)cc3)c(=O)[nH]2)C1 (stereo not drawn)	KDM5B inhibitor 22µM
Cc1nc2sccn2c1-c1csc(Nc2cccc(Cl)c2C)n1	none (no result: SNCA viab count, IP6K1 inh, SNCA expr inh)
O=c1cc(N2CCOCC2)oc2c(Nc3ccccc3)nccc12	none
COC(=O)c1c(NC(C)=O)c2cc(NC3CCCCC3)cnc2n1CC1CCCO1 (stereo not drawn)	KDM5B inhibitor inconclusive
Cc1nnn2c(C(=O)Nc3ccc(Cl)nc3)cccc12	KDM5B inhibitor inconclusive
O=Cc1ccc(-c2ccc(I)cc2Cl)o1	none (no result: SNCA viab count, IP6K1 inh, SNCA expr inh)
COc1ccc(CN(C)C(=O)Cn2nnnc2CN2CCOCC2)c2cccnc12	KDM5B inhibitor 22µM
CN(C)C(=O)COC(=O)c1cc(-c2ccc(C3CCNCC3)cc2)c2ccc(-c3ccc(C(F)(F)F)cc3)cc2c1	SNCA viab count 29.9µM (no result: KDM5B inhibitor, SNCA expr inh)
CS(=O)(=O)N[C@H]1C[C@H]2C(=O)Nc3ccc(-c4ccc5c(c4)OCO5)cc3C(=O)N2C1	none
FC(F)(F)c1ccc(Cl)c(N/N=C/c2ccc(Cl)cc2Cl)c1	none (no result: SNCA viab count, IP6K1 inh, SNCA expr inh)
Cc1cccc(-c2ccc3c(c2)C(=O)N2CC[C@H](NC(=O)c4cccs4)C[C@H]2C(=O)N3)c1C	KDM5B inhibitor inconclusive
Cc1ncoc1C(=O)NCC1Cn2cccc2CN1Cc1ccccc1 (stereo not drawn)	KDM5B inhibitor 28µM
CC(C)c1ccc(/C=N/O)cc1	none (no result: SNCA viab count, IP6K1 inh, SNCA expr inh)
CCc1noc(-c2cccn3c(CNC(=O)c4ccc(F)cc4)nnc23)n1	KDM5B inhibitor 25.1µM
COc1ccc(-c2cn(C)c(=O)n3cc(COc4ccnn4C)nc23)cc1OC	KDM5B inhibitor 35µM
CCc1ccc(/C=C2\N=C(SC)SC2=O)cc1	none (no result: SNCA viab count, IP6K1 inh, SNCA expr inh)
CC(C)C[C@H](NC(=O)Nc1ccc(F)cc1)C(=O)O	none (no result: SNCA viab count, IP6K1 inh, SNCA expr inh)
CCOc1ccccc1-c1noc(-c2nnn3c2COC(c2ccc(OC)cc2)C3)n1 (stereo not drawn)	KDM5B inhibitor 18µM
CCc1ccccc1NC(=O)C1c2ccccc2C(=O)N(CCOC)C12CCCC2 (stereo not drawn)	none
Cc1ccc(C(=O)NC(=S)NNC(=O)C2CC2)cc1	none (no result: SNCA viab count, IP6K1 inh, SNCA expr inh)
O=C(Cn1nc2c(cc1=O)CCCCC2)NC1CCCc2c1[nH]c1ccccc21 (stereo not drawn)	KDM5B inhibitor 28µM
C=CCNC(=O)c1ccc(-c2nnc3ccc(NC(=O)C4CCC4)cn23)cc1	KDM5B inhibitor 22µM
CCOc1ccc(C(=O)NC(C)C(=O)N2CCN(c3ccccn3)CC2)cc1 (stereo not drawn)	KDM5B inhibitor inconclusive
COc1ccc(-c2ccnc3nc(C(C)C)nn23)cc1	KDM5B inhibitor 25µM
Cc1nnn2c(C(=O)Nc3ccc(F)cc3)cccc12	KDM5B inhibitor inconclusive
Cc1noc(-c2cccn3c(CNC(=O)c4ccccc4)nnc23)n1	KDM5B inhibitor 28.2µM
CCC(=O)N1CCN(c2nc3c(s2)CC(C(=O)NCc2ccc(C)o2)CC3)CC1 (stereo not drawn)	KDM5B inhibitor 25µM
Cc1ccc(CNC(=O)CCc2ccnc(N3CCCC3)c2)cc1	KDM5B inhibitor 31.6µM
COc1ccc2c(CN3CCN(c4ccc(F)cc4)CC3)cc(=O)oc2c1	none (no result: SNCA viab count, IP6K1 inh, SNCA expr inh)
COc1ccc(Cl)cc1C(=O)Nc1c(N2CCCC2)c2ccccc2oc1=O	none (no result: SNCA viab count, IP6K1 inh, SNCA expr inh)
O=C(Cn1ccn2nc3c(c2c1=O)CCCC3)NCc1cccs1	KDM5B inhibitor 20µM
CCOCCNC(=O)c1c(C)nc2cnccn12	none (no result: KDM5B inhibitor, SNCA viab count, SNCA expr inh)
CCCc1noc(-c2cccn3c(CNC(=O)c4ccc(F)cc4)nnc23)n1	KDM5B inhibitor 14.1µM
CCCN(CCC)S(=O)(=O)N1CC=C(c2c(OC)cc(OC)cc2OC)CC1	none (no result: SNCA viab count, IP6K1 inh, SNCA expr inh)
COc1ccc(-c2ccc3c(c2)C(=O)N2CC[C@H](NC(=O)c4cccs4)[C@H]2C(=O)N3)c(OC)c1	KDM5B inhibitor 28µM
COC(=O)c1nc2ccccc2nc1N1CCN(c2cc(C)ccc2C)CC1	none (no result: SNCA viab count, IP6K1 inh, SNCA expr inh)
COC(=O)c1c(NC(C)=O)c2cc(NC(C)CC(C)(C)O)cnc2n1CCC(C)C (stereo not drawn)	KDM5B inhibitor 20µM, SNCA viab count inconclusive
COc1cc2ncnc(Nc3ccc(F)c(Cl)c3)c2cc1O	none (no result: KDM5B inhibitor, SNCA expr inh)
COc1ccc(-c2ccnc(-c3nnc(C)n3C3CCCCC3)c2)cc1OC	KDM5B inhibitor 35µM
COCCN1CC2(CCC1=O)CCN(C(=O)C(C)SC)CC2 (stereo not drawn)	none
COCCNC(=O)[C@@H](C)C1CC[C@@]2(C)Cc3sc(CSc4ccccc4)nc3[C@@H](C)[C@@H]2[C@H]1O (stereo partly drawn)	none
CN(c1ccccc1)c1ccc2nnc(-c3cc(C(=O)NCc4ccncc4)ccn3)n2n1	KDM5B inhibitor 32µM
O=C(Nc1ccc2oc(-c3ccc(Cl)cc3)nc2c1)c1ccccc1	none (no result: SNCA viab count, IP6K1 inh, SNCA expr inh)
O=C(Nc1ncn[nH]1)C1CC(=O)N(c2ccc3c(c2)OCCO3)C1 (stereo not drawn)	none (no result: SNCA viab count, IP6K1 inh, SNCA expr inh)
Cc1noc(C)c1-c1cc2c(cc(C)n2CCN(C)C)c(-c2ccccc2O)n1	KDM5B inhibitor 32µM, SNCA viab count inconclusive
O=C(NCC1Cn2cccc2CN1Cc1ccccc1)c1cncc(Br)c1 (stereo not drawn)	KDM5B inhibitor 28µM

Source: PubChem (National Center for Advancing Translational Sciences (NCATS))
